Source: PubChem BioAssay AID1159580 (chemical genetic matrix, 2015)
Several values for one entry are separate records, joined by “and”; a condition that tells them apart may be missing. Equal values may be shown once. Screen size: about 5,500 compounds; about 2,000 (36%) were called active. Not shown: some 18% with an inconclusive outcome. No stated cut-off is given here; in the data, active means normalized growth mostly below about 0.91 (no sharp cut-off); inconclusive means no clear call, values can overlap the other calls; inactive means mostly above about 0.92. The list shows a part of the results.

Assay: chemical genetic growth profiling, strain panel (AID 1159580);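 further: tested at 20 µM; growth read once vehicle control cultures reached saturation at 30 °C; 1 = growth at the plate median or of vehicle wells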
Conditions: S. cerevisiae deletion strains, growth OD

Measured: normalized growth

Cc1cc(O)c2c(c1O)C(=O)c1c(O)cc(C)c(O)c1C2=O
inactive: locus YAL013W, strain DEP1, stronger effect = lower value 0.982 | locus YAL021C, strain ccr4, stronger effect = lower value 0.948 | locus YAL026C, strain drs2, stronger effect = lower value 0.969 | locus YAL030W, strain snc1, stronger effect = lower value 0.951 | locus YBL061C, strain skt5, stronger effect = lower value 0.968 | locus YBR009C, strain hhf1, stronger effect = lower value 0.97 | locus YBR021W, strain FUR4, stronger effect = lower value 1.12 | locus YBR023C, strain chs3, stronger effect = lower value 0.983 | locus YBR171W, strain sec66, stronger effect = lower value 0.948 | locus YBR229C, strain ROT2, stronger effect = lower value 0.969 | locus YBR231C, strain swc5, stronger effect = lower value 0.974 | locus YBR279W, strain paf1, stronger effect = lower value 0.989 | locus YCL011C, strain gbp2, stronger effect = lower value 0.939 | locus YCL016C, strain dcc1, stronger effect = lower value 0.978 | locus YCL029C, strain bik1, stronger effect = lower value 0.988 | locus YCL061C, strain MRC1, stronger effect = lower value 0.978 | locus YCL069W, strain vba3, stronger effect = lower value 0.966 | locus YCR088W, strain abp1, stronger effect = lower value 0.98 | locus YDL005C, strain med2, stronger effect = lower value 0.971 | locus YDL035C, strain GPR1, stronger effect = lower value 0.975 | locus YDL040C, strain nat1, stronger effect = lower value 0.991 | locus YDL074C, strain BRE1, stronger effect = lower value 1 | locus YDL101C, strain DUN1, stronger effect = lower value 0.947 | locus YDL134C, strain PPH21, stronger effect = lower value 0.967 | locus YDL185W, strain tfp1, stronger effect = lower value 0.979 | locus YDL192W, strain arf1, stronger effect = lower value 0.987 | locus YDR001C, strain nth1, stronger effect = lower value 0.952 | locus YDR069C, strain doa4, stronger effect = lower value 0.942 | locus YDR101C, strain arx1, stronger effect = lower value 0.993 | locus YDR137W, strain rgp1, stronger effect = lower value 0.877 | locus YDR150W, strain NUM1, stronger effect = lower value 0.989 | locus YDR159W, strain sac3, stronger effect = lower value 0.973 | locus YDR162C, strain NBP2, stronger effect = lower value 0.921 | locus YDR195W, strain ref2 1.04 | locus YDR297W, strain sur2, stronger effect = lower value 0.973 | locus YDR318W, strain mcm21, stronger effect = lower value 0.985 | locus YDR334W, strain swr1, stronger effect = lower value 0.921 | locus YDR335W, strain msn5, stronger effect = lower value 0.961 | locus YDR388W, stronger effect = lower value 0.986 | locus YDR392W, strain spt3, stronger effect = lower value 0.858 | locus YDR502C, strain sam2, stronger effect = lower value 1 | locus YEL003W, strain gim4, stronger effect = lower value 0.956 | locus YEL037C, strain rad23, stronger effect = lower value 0.972 | locus YEL061C, strain CIN8 (second series), stronger effect = lower value 0.97 | locus YEL061C, strain CIN8, stronger effect = lower value 0.97 | locus YER015W, strain faa2, stronger effect = lower value 0.95 | locus YER016W, strain bim1, stronger effect = lower value 0.979 | locus YER110C, stronger effect = lower value 0.992 | locus YER111C, strain swi4, stronger effect = lower value 0.963 | locus YER155C, strain BEM2 (second series), stronger effect = lower value 0.946 | locus YER155C, strain BEM2, stronger effect = lower value 0.996 | locus YER167W, strain BCK2, stronger effect = lower value 1.01 | locus YFR010W, strain ubp6, stronger effect = lower value 0.942 | locus YGL078C, strain dbp3, stronger effect = lower value 0.993 | locus YGL086W, strain mad1, stronger effect = lower value 0.981 | locus YGL167C, strain pmr1, stronger effect = lower value 0.977 | locus YGL173C, strain kem1, stronger effect = lower value 0.946 | locus YGL227W, strain vid30, stronger effect = lower value 0.983 | locus YGL240W, strain doc1, stronger effect = lower value 0.962 | locus YGL248W, strain PDE1, stronger effect = lower value 0.945 | locus YGL253W, strain hxk2, stronger effect = lower value 0.985 | locus YGR078C, strain PAC10, stronger effect = lower value 0.983 | locus YGR135W, strain pre9, stronger effect = lower value 0.988 | locus YGR229C, strain SMI1, stronger effect = lower value 0.992 | locus YGR252W, strain gcn5, stronger effect = lower value 1.16 | locus YHR013C, strain ard1, stronger effect = lower value 0.957 | locus YHR027C, strain rpn1, stronger effect = lower value 0.951 | locus YHR030C, strain SLT2, stronger effect = lower value 0.964 and 0.996 | locus YHR079C, strain IRE1 (second series), stronger effect = lower value 0.985 | locus YHR079C, strain IRE1, stronger effect = lower value 1 | locus YHR094C, strain hxt1, stronger effect = lower value 0.995 | locus YHR129C, strain ARP1, stronger effect = lower value 0.963 | locus YHR142W, strain chs7, stronger effect = lower value 0.964 | locus YHR200W, strain rpn10, stronger effect = lower value 0.994 | locus YIL066C, strain RNR3, stronger effect = lower value 0.939 | locus YIL073C, strain SPO22, stronger effect = lower value 1.3 | locus YIL125W, strain kgd1, stronger effect = lower value 1 | locus YIR030C, strain dcg1, stronger effect = lower value 0.997 | locus YJL092W, strain hpr5, stronger effect = lower value 0.965 | locus YJL095W, strain BCK1 (second series), stronger effect = lower value 0.974 | locus YJL095W, strain BCK1, stronger effect = lower value 0.893 and 0.997 | locus YJL115W, strain asf1, stronger effect = lower value 0.938 | locus YJL129C, strain trk1, stronger effect = lower value 0.891 | locus YJL134W, strain LCB3, stronger effect = lower value 0.977 | locus YJL154C, strain vps35, stronger effect = lower value 0.971 | locus YJL164C, strain tpk1, stronger effect = lower value 0.971 | locus YJL166W, strain qcr8, stronger effect = lower value 0.978 | locus YJL168C, strain set2, stronger effect = lower value 0.969 | locus YJL187C, strain SWE1 (second series), stronger effect = lower value 0.903 | locus YJL187C, strain SWE1, stronger effect = lower value 0.968 | locus YJR043C, strain POL32, stronger effect = lower value 1.02 | locus YJR066W, strain TOR1, stronger effect = lower value 0.926
